# From the supplement of paper PMC7380943
# System: CLZ3 (HCA2 human fibroblast dual HR-NHEJ reporter)
# Test: NHEJ repair efficiency (GFP+ cells) relative to control (log10 fold); higher = more non-homologous end joining
# Details: 5 µM; doxycycline 0.5 ug/mL
# 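Further: compound given one day ahead of doxycycline, which switches on I-SceI endonuclease to cut the chromosomally integrated reporter and create DSBs.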
row,SMILES,NHEJ repair efficiency (log10)
1,CC(CC(=O)C[C@@H](C)[C@H]1CC(=O)[C@@]2(C)C3=C(C(=O)[C@@H](O)[C@]12C)[C@@]1(C)CC[C@H](O)C(C)(C)[C@@H]1C[C@@H]3O)C(=O)O (stereo not given in full) [Ganoderic Acid G],0.055
2,Oc1cc(O)c2c(c1)O[C@H](c1ccc(O)c(O)c1)[C@H](O)[C@H]2c1c(O)cc(O)c2c1O[C@H](c1ccc(O)c(O)c1)[C@H](O)C2 [Procyanidin B2],0.092
3,C=C1C[C@@]23CC[C@H]4[C@@](C)(CCC[C@@]4(C)C(=O)O[C@@H]4O[C@H](CO)[C@@H](O)[C@H](O)[C@H]4O)[C@@H]2CC[C@]1(O[C@@H]1O[C@H](CO)[C@@H](O)[C@H](O)[C@H]1O)C3 [Rubusoside],0.0726
4,COc1ccc2c(c1OC)CN(C)CCc1cc3c(cc1C(=O)C2)OCO3 [Allocryptopine],0.0337
5,CC12CCC(CC1)C(C)(C)O2 [Eucalyptol],0.0692
6,O=C(O)/C=C/C(=O)O [Fumaric Acid],0.0532
7,O=C(O)C1=CO[C@@H](O[C@@H]2O[C@H](CO)[C@@H](O)[C@H](O)[C@H]2O)[C@@H]2C(CO)=CC[C@H]12 [Geniposidic acid],-0.068
8,COC(=O)[C@H]1O[C@@H](Oc2cc3oc(-c4ccc(O)cc4)cc(=O)c3c(O)c2O)[C@H](O)[C@@H](O)[C@@H]1O [Scutellarin Methyl Ester],-0.156
9,COc1ccc2ccc(=O)oc2c1CC=C(C)C [Osthole],0.0815
10,COc1cc2c(cc1O)CC[n+]1cc3c(OC)c(OC)ccc3cc1-2 [Jateorrhizine],-0.216
11,C=C1C[C@@]23CC[C@H]4[C@@](C)(CCC[C@@]4(C)C(=O)O[C@@H]4O[C@H](CO)[C@@H](O)[C@H](O)[C@H]4O)[C@@H]2CC[C@]1(O[C@@H]1O[C@H](CO)[C@@H](O)[C@H](O)[C@H]1O[C@@H]1O[C@H](CO)[C@@H](O)[C@H](O)[C@H]1O)C3 [Stevioside],0.149
12,O=c1ccc2ccc(O)c(O)c2o1 [Daphnetin],0.0636
13,OC[C@H]1O[C@@H](Oc2ccc(O)cc2)[C@H](O)[C@@H](O)[C@@H]1O [Arbutin],-0.0725
14,COc1ccc(-c2oc3c(CC=C(C)C)c(O[C@@H]4O[C@H](CO)[C@@H](O)[C@H](O)[C@H]4O)cc(O)c3c(=O)c2O[C@@H]2O[C@@H](C)[C@H](O)[C@@H](O)[C@H]2O)cc1 [Icariine],-0.13
15,CC(C)=CCC/C(C)=C/CC/C(C)=C/CC/C(C)=C/CC/C(C)=C/CC/C(C)=C/CC/C(C)=C/CC/C(C)=C/CC/C(C)=C/CO [Solanesol],-0.0479
